PABP polyA inh = PABP poly(A) RNA binding inhibitors, primary screen, biochemical, fluorescence polarization, uHTS. Polyadenylate-binding protein 1 (Homo sapiens), P11940. AID 2014, 2009. inhibition, % at 35 µM. 1% of 290,000 active;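 also: calls also rest on retests at 20 µM and on dose response follow-up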
PABP1 MLLE inh = inhibitors of PABP1 MLLE–PAM2 peptide binding, primary screen, biochemical, fluorescence polarization, FITC-PAM2, GST-MLLE. inhibition, % at 20 µM. 0.36% of 360,000 active; in the data active = inhibition above about 35%, passing the limit was not always enough;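 also: plate controls were DMSO wells with GST-MLLE for no effect and wells lacking GST-MLLE protein for full effect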
eIF4E 4G PPI = eIF4E–eIF4G protein interaction inhibitors, primary screen, biochemical, uHTS, TR-FRET, eIF4GI fragment; Eukaryotic translation initiation factor 4E (Mus musculus) + Eukaryotic translation …; TR-FRET eIF4E-eIF4GI(517-606) binding, 2 h; inhibition, % at 21.7 µM; 0.37% of 220,000 active; AID 782, 2007;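 active = inhibition above about 30%, limit read from the data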;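 also: 0% = full FRET control wells and 100% = background wells lacking eIF4GI fragment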
eIF4H inh = human eIF4H binding inhibitors, primary screen, translation initiation inhibitor project, biochemical, uHTS, fluorescence polarization; Eukaryotic translation initiation factor 4H (Homo sapiens), Q15056; eIF4H fluorescence polarization binding assay; inhibition, % at 35 µM; 0.94% of 290,000 active;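 also: calls also rest on retests at 20 µM and on dose response follow-up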
PERK inhibitor = block of dimerizer-induced PERK translation repression, primary screen, PERK inhibitor project, CHO PERK-DD cells, SEAP luminescence, HTS; 0.17% of 220,000 active; CHO PERK-DD fusion, SEAP luminescence translation reporter; Eukaryotic translation initiation factor 2-alpha kinase 3 (Homo sapiens), Q9NZJ5; inhibition, % at 5.6 µM;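 active = inhibition above the mean inhibition of all tested compounds plus 3 SD, set separately per screening campaign, cut at about 2.9% in these data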;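 also: PERK kinase domain activated by AP20187 dimerizer at 100 nM; 0% = DMSO with dimerizer and 100% = rapamycin at 8.4 µM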
The depositor's hits bear a star; u = inconclusive; x = no result shown; + = active, no number; ! = repeats disagree. Rows were chosen to be rich in hits. Some 1.6% of all compounds tested hit in one or more screens of this group. Unless noted, no rule for the calls is given here.

SMILES | PABP polyA inh | PABP1 MLLE inh | eIF4E 4G PPI | eIF4H inh | PERK inhibitor
COc1cccc(CN2CCNC(=O)C2CC(=O)NCc2cn3ccccc3n2)c1OC (stereo not drawn) | 38* | 15 | -3 | 86* | 3.0*
Nc1ccc(N2CCCCCC2)cc1 | 71* | x | 3 | 83* | 0
O=C1NCC(COc2cccc3ccccc23)O1 (stereo not drawn) | -2 | -2 | -1 | -6 | 3.1*
CCOC(=O)c1c(-c2ccc(C)o2)csc1NC(=S)NC(=O)c1ccc(F)cc1 | 4 | 46* | 17 | 6 | 0
O=C1CCCCC1Sc1nnc(-c2ccc3c(c2)OCO3)o1 (stereo not drawn) | 74* | -38 | 3 | 9.7* | 1
Clc1ccc(CSc2nnc(-c3ccc4c(c3)OCO4)o2)cc1 | 6 | -5 | -10 | -4 | 0
CC(=O)c1cccc(-c2ccnc3c2CC(C(=O)NCc2ccco2)O3)c1 (stereo not drawn) | x | -6 | x | x | x
O=[N+]([O-])c1ccc(-c2ccc(/C=N/Nc3nc(N4CCCC4)nc(N4CCCC4)n3)o2)cc1 | 12 | -40 | 0 | 4 | 1
CNC(=O)/C(C#N)=C\c1ccc(CNS(=O)(=O)c2ccc(Cl)cc2)o1 | 62* | -109 | 7 | 3 | 1
Nc1ccc2c(c1)C(=O)CCC2 | x | -2 | x | x | x
CCC(C)c1ccc(NC(=O)C2=CC=CN3CCS(=O)(=O)N=C23)cc1 (stereo not drawn) | x | 3 | x | x | x
Cc1cccc(NC(=O)c2nc[nH]c2C(=O)N(C)Cc2ccccc2)c1 | x | -9 | x | x | x
CCCCC(=O)NC(=S)Nc1ccccc1C(=O)Nc1ccccc1 | -3 | 40* | 4 | -1 | 0
COC(=O)c1ccc(Oc2nc(NC(C)C)nc(N(C)C)n2)cc1 | -3 | 0 | -4 | 11 | 0
COc1ccc(F)cc1-c1cc(C(=O)NCc2ccccc2)[nH]n1 | x | -12 | x | x | x
COCCNC(=O)/C(C#N)=C/c1cc(C)n(-c2ccc(C)cc2)c1C | 10 | -4 | -3 | 13 | 0
O=C(CN1C(=O)CCOc2ccccc21)Nc1ccc(Cl)c(S(=O)(=O)N2CCOCC2)c1 | x | -40 | x | x | x
COc1ccc2c(c1)c1nc3ccccc3nc1n2Cc1ccc(OC(C)C)c(OC)c1 | + | -6 | 3 | 78* | 0
Cc1c(C(=O)O)cccc1-c1ccc(/C=C2\SC(=O)NC2=O)o1 | 34* | -6 | x | 54* | x
CN(C)CCN1C(=O)c2cccc3cc([N+](=O)[O-])cc(c23)C1=O | x | 81* | x | x | x
O=C(COC(=O)c1cncc(Br)c1)Nc1nnc(-c2ccccc2)o1 | 33 | -11 | x | 70* | x
O=[N+]([O-])c1ccccc1SN(Cc1ccccc1)c1ccccn1 | 5.0* | 8 | -1 | 58* | 0
COC(=O)C1=C(C)NC(=O)/C1=C\c1cc(C)n(-c2ccccc2F)c1C | 11 | 13 | -1 | 11 | 0
O=C(COC(=O)c1ccc2ncsc2c1)Nc1ccccc1Br | x | 0 | x | x | x
Cc1cnc(C=NNC(N)=S)c2cccc(N)c12 | x | 43* | x | x | x
SMILES | PABP polyA inh | PABP1 MLLE inh | eIF4E 4G PPI | eIF4H inh | PERK inhibitor
Cc1ccc(C)c(S(=O)(=O)C(C#N)c2nc3ccccc3nc2N2CC(C)OC(C)C2)c1 (stereo not drawn) | 114* | 3 | 8 | 78* | 0
CCCN(CCC)CCNC(=O)C1(O)c2ccccc2NC(=O)N1c1cccc(OC)c1 (stereo not drawn) | -6 | -3 | x | -3 | x
Cc1noc(C)c1COc1ccccc1C(=O)NCCc1ccc(F)cc1 | x | 8 | x | x | x
O=C1C=CC(=O)N1c1ccccn1 | x | 36 | x | x | x
O=C(Nc1ccc(Oc2ccccc2)cc1)c1csc([C@@H]2C[C@H](O)[C@@H](CO)O2)n1 | x | 30 | x | x | x
CC1=C(C(=O)Nc2ccccc2)C(c2ccc(C)o2)n2c(s/c(=C\c3ccco3)c2=O)=N1 (stereo not drawn) | 101* | -76 | 2 | 84* | 0
CCc1cc(=O)oc2c(CNCc3c(F)cccc3Cl)c(O)ccc12 | -6 | -17 | x | -3 | x
CC1CC(=O)c2c(cc3c(-c4c(O)cc(O)c5c(O)c6c(cc45)OC(C)CC6=O)c(O)cc(O)c3c2O)O1 (stereo not drawn) | 92* | -9 | 27 | 100* | 2
O=C(O)C1Nc2ccc(Br)cc2C2C=CCC12 (stereo not drawn) | 94* | 18 | x | 105* | x
Cc1ccc(C(=O)NC(=S)Nc2ccc(Oc3ccc(Cl)cc3)cc2)cc1 | 7 | 29 | 0 | -10 | 1
C[C@H](CO)N1C[C@H](C)[C@H](CN(C)C(=O)Nc2ccc(-c3cccs3)cc2)OCc2cnnn2CCCC1=O | x | 10 | x | x | x
O=C(NCCN1CCOCC1)c1nn2c(c1Cl)NC(c1ccccc1)CC2C(F)(F)F (stereo not drawn) | 3 | 3 | 45* | 82 | -1
CCOC(=O)C(=O)N/N=C/c1ccco1 | 65* | -6 | 7 | 94* | 1
CC12CCC(=O)C=C1C(F)CC1C2C(O)CC2(C)C1CCC2(O)C(=O)CO (stereo not drawn) | x | -8 | x | x | x
C/C(=N\NC(N)=O)c1ccccc1Cl | 60* | 1 | 1 | 106* | 2
CCN(CC)CCN1C(=O)C(=O)/C(=C(/O)c2ccc(C)cc2)C1c1cccnc1 (stereo not drawn) | 11 | -6 | 97* | 5 | 1
O=C(COc1ccc(Br)cc1)NNC(=O)c1ccc(-n2cncn2)c([N+](=O)[O-])c1 | x | 58* | x | x | x
CCOc1ccc(NC(=S)N2CCC(NC(=O)c3ccco3)CC2)cc1 | -11 | -92 | x | -23 | x
CC(=O)c1ccc(OCc2nnn(CC(=O)NS(=O)(=O)c3ccc(C)cc3)c2-c2ccccc2)cc1 | x | 17 | x | x | x
CCN(CC)CCCN1C(=O)C(=O)/C(=C(/O)c2cc(C)ccc2C)C1c1cccnc1 (stereo not drawn) | 12 | -4 | -5 | -8 | 2
CC[n+]1cc(-c2ccccc2)nc(N2CCOCC2)n1 | 68* | -113 | 30 | -3 | 0
NS(=O)(=O)c1ccc(NC(=O)COC(=O)c2ccc(S(=O)(=O)N3CCOCC3)cc2)cc1 | x | 4 | x | x | x
CC1CCCCC1NC(=O)CN1C(=O)NC(C)(c2cc(F)ccc2F)C1=O (stereo not drawn) | x | 4 | x | x | x
CCNc1c(NC(=O)c2ccc3c(c2)OCO3)c(=O)oc2ccccc12 | -2 | -10 | x | 4 | x
CCOC(=O)C1CCN(Cc2nc3ccc([N+](=O)[O-])cc3c(=O)n2-c2ccc(OC)cc2OC)CC1 | -3 | -17 | -2 | 9 | 0
